# Measured values reported in the supplement of paper PMC10037445.
# Values joined by “and” are separate entries in the source; they are usually repeats but may differ in a detail not shown here. Equal values may be shown once. In all, about 2,900 compounds were measured (“NF-kB SEAP reporter activity, fold change vs agonist alone”: median about 0.99, highest 2% from about 2.6 on). This excerpt belongs to a sample that is enriched for the highest values.
# Tests used:
# [1] = system: RAW-Dual; assay: NF-kB SEAP reporter activity, fold change vs agonist alone; cytotoxicity flag (confluency mask): not cytotoxic; higher = enhanced NF-kB activity
# Summary of the method: (§1)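 Cytotoxic wells were those whose IncuCyte confluency was below 70% of agonist controls in both mask sets. The cells were RAW-Dual macrophages at 50,000 cells/well in DMEM on 384-well plates, dosed with 50 nL of library stock by pin tool, stimulated with a PRR agonist 1 h later, and kept at 37 °C, 5% CO2 for 20 hours. IRF and NF-κB reporter activity, as fold change over agonist-alone wells, came from supernatant read by QuantiLuc luminescence and QuantiBlue absorbance, respectively.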
# [2] = system: RAW-Dual; assay: NF-kB SEAP reporter activity, fold change vs agonist alone; higher = enhanced NF-kB activity; conditions: library stock concentration (final ~1000-fold dilution): 10 mM
# Summary of the method: as §1
# [3] = system: RAW-Dual; assay: NF-kB SEAP reporter activity, fold change vs agonist alone; cytotoxicity flag (confluency mask): cytotoxic (confluency <70% of control); higher = enhanced NF-kB activity
# Summary of the method: as §1
# [4] = agonist: ODN 1826 (TLR9) 0.5 ug/mL
# [5] = agonist: Pam2CSK4 (TLR2/6) 0.1 ug/mL
# [6] = agonist: Pam3CSK4 (TLR2/1) 0.1 ug/mL
# [7] = cytotoxicity flag (confluency mask): not cytotoxic, agonist: Imiquimod (TLR7) […]
# [8] = cytotoxicity flag (confluency mask): not cytotoxic, agonist: MPLA (TLR4) […]
smiles,measurement,setting,value
CCn1cc(C(=O)O)c(=O)c2cc(F)c(N3CCN(C)CC3)cc21.CS(=O)(=O)O (library stock concentration (final ~1000-fold dilution): 10 mM),NF-kB SEAP reporter activity,[1]; agonist: LPS (TLR4) 0.1 ug/mL,0.962
same,NF-kB SEAP reporter activity,[1]; [4],1.03
same,NF-kB SEAP reporter activity,[1]; [5],1.11
same,NF-kB SEAP reporter activity,[1]; [6],1.12
CCn1cc(C(=O)O)c(=O)c2c(N)c(F)c(NC3CCCCC3)cc21 (library stock concentration (final ~1000-fold dilution): 10 mM),NF-kB SEAP reporter activity,[1]; agonist: LPS (TLR4) 0.1 ug/mL,4.89
same,NF-kB SEAP reporter activity,[1]; [4],2.9
same,NF-kB SEAP reporter activity,[1]; [5],1.85
same,NF-kB SEAP reporter activity,[1]; [6],3.32
CCn1cc(C(=O)O)c(=O)c2cc(F)c(N3CCN(C)CC3)cc21.CS(=O)(=O)O,NF-kB SEAP reporter activity,[2]; [7],0.916
same,NF-kB SEAP reporter activity,[2]; [8],0.878
CCn1cc(C(=O)O)c(=O)c2c(N)c(F)c(NC3CCCCC3)cc21,NF-kB SEAP reporter activity,[2]; [7],1.75
same,NF-kB SEAP reporter activity,[2]; [8],1.95
CCOC(=O)c1ccc(NC2CCCCC2)c(N)c1 (library stock concentration (final ~1000-fold dilution): 10 mM),NF-kB SEAP reporter activity,[1]; agonist: LPS (TLR4) 0.1 ug/mL,2.07
same,NF-kB SEAP reporter activity,[1]; [4],1.28
same,NF-kB SEAP reporter activity,[1]; [5],0.963
same,NF-kB SEAP reporter activity,[1]; [6],1.09
O=C1C2C3CCC(C3)C2C(=O)N1CC1CCCCC1CN1CCN(c2nsc3ccccc23)CC1 (centres undefined) (library stock concentration (final ~1000-fold dilution): 10 mM),NF-kB SEAP reporter activity,[1]; agonist: LPS (TLR4) 0.1 ug/mL,0.728
same,NF-kB SEAP reporter activity,[1]; [4],0.931
same,NF-kB SEAP reporter activity,[1]; [5],0.983
same,NF-kB SEAP reporter activity,[1]; [6],1.07
O=C1C2C3CCC(C3)C2C(=O)N1CC1CCCCC1CN1CCN(c2nsc3ccccc23)CC1 (centres undefined),NF-kB SEAP reporter activity,[2]; [7],0.878
same,NF-kB SEAP reporter activity,[2]; [8],1.06
O=C(Nc1cc(C(F)(F)F)ccc1C(F)(F)F)c1cc(Br)ccc1O,NF-kB SEAP reporter activity,"[2]; cytotoxicity flag (confluency mask): cytotoxic (confluency <70% of control), agonist: Imiquimod (TLR7) […]",0.255
same,NF-kB SEAP reporter activity,"[2]; cytotoxicity flag (confluency mask): cytotoxic (confluency <70% of control), agonist: MPLA (TLR4) […]",2.3
O=C(Nc1cc(C(F)(F)F)ccc1N1CCCCC1)c1ccncc1,NF-kB SEAP reporter activity,[2]; [7],0.957
same,NF-kB SEAP reporter activity,[2]; [8],1.01
Cc1oncc1C(=O)Nc1ccc(C(F)(F)F)cc1,NF-kB SEAP reporter activity,[2]; [7],1.24
same,NF-kB SEAP reporter activity,[2]; [8],1.15
Cc1oncc1C(=O)Nc1ccc(C(F)(F)F)cc1 (library stock concentration (final ~1000-fold dilution): 10 mM),NF-kB SEAP reporter activity,[1]; agonist: LPS (TLR4) 0.1 ug/mL,0.926
same,NF-kB SEAP reporter activity,[1]; [4],1.24
same,NF-kB SEAP reporter activity,[1]; [5],0.908
same,NF-kB SEAP reporter activity,[1]; [6],1.07
Cl.NCCOc1ccc(Cl)cc1C(=O)Nc1ccc([N+](=O)[O-])cc1Cl,NF-kB SEAP reporter activity,[2]; [7],1.31
same,NF-kB SEAP reporter activity,[2]; [8],0.949
Cl.NCCOc1ccc(Cl)cc1C(=O)Nc1ccc([N+](=O)[O-])cc1Cl (library stock concentration (final ~1000-fold dilution): 10 mM),NF-kB SEAP reporter activity,[1]; agonist: LPS (TLR4) 0.1 ug/mL,1.29
same,NF-kB SEAP reporter activity,[1]; [4],0.59
same,NF-kB SEAP reporter activity,[1]; [5],0.918
same,NF-kB SEAP reporter activity,[1]; [6],0.91
Cl.Nc1ccc(Cl)cc1C(=O)C(F)(F)F,NF-kB SEAP reporter activity,[2]; [8],1.24
O=C(Nc1ccc([N+](=O)[O-])cc1Cl)c1cc(Cl)ccc1O,NF-kB SEAP reporter activity,[2]; [7],1
same,NF-kB SEAP reporter activity,[2]; [8],1.05
O=C(Nc1ccncc1)c1cc([N+](=O)[O-])ccc1Cl (library stock concentration (final ~1000-fold dilution): 10 mM),NF-kB SEAP reporter activity,[1]; agonist: LPS (TLR4) 0.1 ug/mL,0.801
same,NF-kB SEAP reporter activity,[1]; [4],0.584
same,NF-kB SEAP reporter activity,[1]; [5],0.853
same,NF-kB SEAP reporter activity,[1]; [6],0.69
O=C(Nc1cc(C(F)(F)F)cc(C(F)(F)F)c1)c1cc(Cl)ccc1O (library stock concentration (final ~1000-fold dilution): 10 mM),NF-kB SEAP reporter activity,[3]; agonist: LPS (TLR4) 0.1 ug/mL,4.53 and 3.94
same,NF-kB SEAP reporter activity,[3]; [4],1.84 and 1.74
same,NF-kB SEAP reporter activity,[3]; [5],1.25 and 1.03
same,NF-kB SEAP reporter activity,[3]; [6],1.99 and 1.13
O=C(Nc1cc(C(F)(F)F)ccc1C(F)(F)F)c1cc(Br)ccc1O (library stock concentration (final ~1000-fold dilution): 10 mM),NF-kB SEAP reporter activity,[3]; agonist: LPS (TLR4) 0.1 ug/mL,2.68
same,NF-kB SEAP reporter activity,[3]; [4],1.82
same,NF-kB SEAP reporter activity,[3]; [5],0.573
same,NF-kB SEAP reporter activity,[3]; [6],0.839
O=C(Nc1ccc([N+](=O)[O-])cc1Cl)c1cc(Cl)ccc1O (library stock concentration (final ~1000-fold dilution): 10 mM),NF-kB SEAP reporter activity,[1]; agonist: LPS (TLR4) 0.1 ug/mL,6.96
same,NF-kB SEAP reporter activity,[1]; [4],0.713
same,NF-kB SEAP reporter activity,[1]; [5],0.379
same,NF-kB SEAP reporter activity,[1]; [6],0.527
Cl.Nc1ccc(Cl)cc1C(=O)C(F)(F)F (library stock concentration (final ~1000-fold dilution): 10 mM),NF-kB SEAP reporter activity,[1]; agonist: LPS (TLR4) 0.1 ug/mL,1.2
same,NF-kB SEAP reporter activity,[1]; [4],1.04
same,NF-kB SEAP reporter activity,[1]; [5],1.01
same,NF-kB SEAP reporter activity,[1]; [6],0.971
CC(ONC(=O)c1cc(C(F)(F)F)cc(C(F)(F)F)c1)C(=O)Nc1ccc(Cl)cc1 (centres undefined),NF-kB SEAP reporter activity,[2]; [7],0.98
same,NF-kB SEAP reporter activity,[2]; [8],1.4
O=C(Nc1ccncc1)c1cc([N+](=O)[O-])ccc1Cl,NF-kB SEAP reporter activity,[2]; [7],0.837
same,NF-kB SEAP reporter activity,[2]; [8],0.684
CC(ONC(=O)c1cc(C(F)(F)F)cc(C(F)(F)F)c1)C(=O)Nc1ccc(Cl)cc1 (centres undefined) (library stock concentration (final ~1000-fold dilution): 10 mM),NF-kB SEAP reporter activity,[1]; agonist: LPS (TLR4) 0.1 ug/mL,1.45
same,NF-kB SEAP reporter activity,[1]; [4],0.913
same,NF-kB SEAP reporter activity,[1]; [5],0.239
same,NF-kB SEAP reporter activity,[1]; [6],0.6
O=C(Nc1cc(C(F)(F)F)ccc1N1CCCCC1)c1ccncc1 (library stock concentration (final ~1000-fold dilution): 10 mM),NF-kB SEAP reporter activity,[1]; agonist: LPS (TLR4) 0.1 ug/mL,0.802
same,NF-kB SEAP reporter activity,[1]; [4],0.875
same,NF-kB SEAP reporter activity,[1]; [5],0.764
same,NF-kB SEAP reporter activity,[1]; [6],0.771
Cc1c(-c2ccc(C(N)=O)c3[nH]c4cc(C(C)(C)O)ccc4c23)cccc1-n1cnc2ccccc2c1=O (library stock concentration (final ~1000-fold dilution): 10 mM),NF-kB SEAP reporter activity,[1]; agonist: LPS (TLR4) 0.1 ug/mL,1.25
same,NF-kB SEAP reporter activity,[1]; [4],1.1
same,NF-kB SEAP reporter activity,[1]; [5],0.537
same,NF-kB SEAP reporter activity,[1]; [6],0.833
Cc1c(-c2ccc(C(N)=O)c3[nH]c4cc(C(C)(C)O)ccc4c23)cccc1-n1cnc2ccccc2c1=O,NF-kB SEAP reporter activity,[2]; [7],1.76
same,NF-kB SEAP reporter activity,[2]; [8],1.37
